Laboratory results: PubChem BioAssay (EPA / NIEHS)
Several values for one entry are separate records, joined by “and”; a condition that tells them apart may be missing. Identical values can stand only once. Some compounds were tested as several samples or in several runs, with calls that do not always agree. Activity calls are given as the source filed them. The calls were made as follows: active = hit-call score of the fitted dose curve at least 0.9, where 1 is the maximum; inactive = score below 0.9.

Assays:
[1] = BSK_CASM3C_SRB: Viability Assessment in the BioMAP Diversity Plus: CASM3C Assay (AID 2283050); conditions: primary human coronary artery smooth muscle cells;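 also: cells exposed to compound for 24 h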
[2] = read-out: Thrombomodulin, THBD (gene 7056); assay: BSK_CASM3C_Thrombomodulin: BioMAP Diversity Plus: CASM3C Assay for Thrombomodulin Biomarker Activity (AID 2283051); conditions: primary human coronary artery smooth muscle cells; actives raise or lower the signal;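 also: thrombomodulin protein level measured by ELISA 24 h after dosing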
[3] = read-out: Tissue Factor, F3 (gene 2152); assay: BSK_CASM3C_TissueFactor: BioMAP Diversity Plus: CASM3C Assay for Tissue Factor Biomarker Activity (AID 2283052); conditions: primary human coronary artery smooth muscle cells; actives raise or lower the signal;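 also: cell surface tissue factor protein level read by ELISA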
[4] = read-out: Urokinase-type plasminogen activator receptor (uPAR), PLAUR (gene 5329); assay: BSK_CASM3C_uPAR: BioMAP Diversity Plus: CASM3C Assay for Urokinase-type plasminogen activator receptor (uPAR) Biomarker Activity (AID 2283054); conditions: primary human coronary artery smooth muscle cells; actives raise or lower the signal;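 also: cell-surface uPAR protein level quantified by ELISA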
[5] = read-out: Vascular cell adhesion molecule 1 (VCAM1), VCAM1 (gene 7412); assay: BSK_CASM3C_VCAM1: BioMAP Diversity Plus: CASM3C Assay for Vascular cell adhesion molecule 1 (VCAM1) Biomarker Activity (AID 2283055); conditions: primary human coronary artery smooth muscle cells; actives raise or lower the signal;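 also: VCAM-1 protein level quantified by ELISA on the cells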
[6] = read-out: Collagen III, COL3A1 (gene 1281); assay: BSK_hDFCGF_CollagenIII: BioMAP Diversity Plus: hDFCGF Assay for Collagen III Biomarker Activity (AID 2283056); conditions: primary human foreskin fibroblasts; actives raise or lower the signal
Outline: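 Human foreskin fibroblast primary cultures sampled 24 h after dosing; Collagen III quantified by ELISA. Signal fitted bidirectionally against DMSO baseline.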

[7] = read-out: Epidermal growth factor receptor (EGFR), EGFR (gene 1956); assay: BSK_hDFCGF_EGFR: BioMAP Diversity Plus: hDFCGF Assay for Epidermal growth factor receptor (EGFR) Biomarker Activity (AID 2283057); conditions: primary human foreskin fibroblasts; actives raise or lower the signal
Outline: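 Primary human foreskin fibroblasts (hDFCGF system), sampled 24 h after dosing; EGFR quantified by ELISA. Bidirectional fit relative to DMSO baseline; SRB total-protein staining in parallel cultures for cytotoxicity.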

[8] = read-out: Interleukin-8 (IL8), CXCL8 (gene 3576); assay: BSK_hDFCGF_IL8: BioMAP Diversity Plus: hDFCGF Assay for Interleukin-8 (IL8) Biomarker Activity (AID 2283058); conditions: primary human foreskin fibroblasts; actives raise or lower the signal
Outline: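 Primary human foreskin fibroblasts (hDFCGF system) dosed with chemical; IL-8 measured by ELISA 24 hours later. Bidirectional curve fitting relative to DMSO baseline; cytotoxicity tracked in parallel cultures by SRB total protein staining.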

[9] = BSK_hDFCGF_Proliferation: Cell Proliferation Assessment in the BioMAP Diversity Plus: hDFCGF Assay (AID 2283059); conditions: primary human foreskin fibroblasts;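 also: curves fitted for both rise and fall of signal versus DMSO baseline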
Outline: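 Primary human foreskin fibroblasts, sub-confluent; […]; 10% TCA fix, 0.1% SRB stain, A560 total protein. Gain/loss fitted bidirectionally vs DMSO control.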

[10] = read-out: Macrophage colony-stimulating factor (MCSF), CSF1 (gene 1435); assay: BSK_hDFCGF_MCSF: BioMAP Diversity Plus: hDFCGF Assay for Macrophage colony-stimulating factor (MCSF) Biomarker Activity (AID 2283060); conditions: primary human foreskin fibroblasts; actives raise or lower the signal
Outline: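 Human foreskin fibroblast primary cultures; M-CSF measured by ELISA 24 hours after chemical dosing. Bidirectional fitting relative to DMSO, with overt cytotoxicity tracked by parallel SRB total-protein staining (0.1% SRB, 10% TCA fixation, 560 nm).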

[11] = BSK_hDFCGF_SRB: Viability Assessment in the BioMAP Diversity Plus: hDFCGF Assay (AID 2283061); conditions: primary human foreskin fibroblasts;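 also: cells exposed to compound for 24 h before the read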
Outline: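 Human foreskin fibroblasts in 96-well plates were treated 24 h. Total protein was measured by 0.1% SRB staining after 10% TCA fixation, read at 560 nm. Data were fitted bidirectionally against DMSO.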

[12] = read-out: TIMP metallopeptidase inhibitor 1 (TIMP1), TIMP1 (gene 7076); assay: BSK_hDFCGF_TIMP1: BioMAP Diversity Plus: hDFCGF Assay for TIMP metallopeptidase inhibitor 1 (TIMP1) Biomarker Activity (AID 2283062); conditions: primary human foreskin fibroblasts; actives raise or lower the signal
Outline: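 Human foreskin fibroblast primary cultures dosed for 24 h; secreted/surface TIMP-1 quantified by ELISA. Bidirectional curve fitting against DMSO baseline; cytotoxicity tracked in parallel cultures by SRB total-protein staining.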

[13] = read-out: Monokine induced gamma interferon (MIG), CXCL9 (gene 4283); assay: BSK_hDFCGF_MIG: BioMAP Diversity Plus: hDFCGF Assay for Monokine induced gamma interferon (MIG) Biomarker Activity (AID 2283063); conditions: primary human foreskin fibroblasts; actives raise or lower the signal
Outline: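 MIG/CXCL9 measured by ELISA 24 h after dosing primary human skin fibroblasts. Activity fitted in both directions against DMSO controls. Cytotoxicity was checked in parallel cultures by SRB staining read at 560 nm.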

[14] = read-out: Vascular cell adhesion molecule 1 (VCAM1), VCAM1 (gene 7412); assay: BSK_hDFCGF_VCAM1: BioMAP Diversity Plus: hDFCGF Assay for Vascular cell adhesion molecule 1 (VCAM1) Biomarker Activity (AID 2283065); conditions: primary human foreskin fibroblasts; actives raise or lower the signal;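 as to AC50: VCAM-1 protein level quantified by ELISA after 24 h chemical exposure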
Outline: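 Human foreskin fibroblast primary cells dosed with chemical, VCAM-1 measured by ELISA at 24 h. Bidirectional curve fitting relative to DMSO as negative control/baseline.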

[15] = read-out: Plasminogen activator inhibitor-1 (PAI1), SERPINE1 (gene 5054); assay: BSK_hDFCGF_PAI1: BioMAP Diversity Plus: hDFCGF Assay for Plasminogen activator inhibitor-1 (PAI1) Biomarker Activity (AID 2283066); conditions: primary human foreskin fibroblasts; actives raise or lower the signal
Outline: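 Human foreskin fibroblast primary cells, 24 h chemical exposure; PAI-1 measured by ELISA. Bidirectional fitting relative to DMSO; parallel cultures stained with SRB for total protein to flag overt cytotoxicity.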

[16] = read-out: Intercellular Adhesion Molecule 1 (ICAM1), ICAM1 (gene 3383); assay: BSK_KF3CT_ICAM1: BioMAP Diversity Plus: KF3CT Assay for Intercellular Adhesion Molecule 1 (ICAM1) Biomarker Activity (AID 2283067); conditions: primary human keratinocytes with fibroblasts; actives raise or lower the signal
Outline: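 Human keratinocyte–foreskin fibroblast co-culture was treated for 24 h. Cell-surface ICAM-1 was quantified by ELISA, fitted bidirectionally relative to DMSO. Cytotoxicity was checked in parallel cultures by SRB total-protein staining.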

[17] = BSK_KF3CT_SRB: Viability Assessment in the BioMAP Diversity Plus: KF3CT Assay (AID 2283069); conditions: primary human keratinocytes with fibroblasts;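 also: total protein by sulforhodamine B staining as a cytotoxicity measure; read 24 h after compound addition; fitted for both signal gain and loss against DMSO baseline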
Outline: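 Human keratinocyte and foreskin fibroblast co-culture exposed to chemical for 24 h. Total protein measured in parallel cultures by 0.1% sulforhodamine B staining after 10% TCA fixation, read at 560 nm; bidirectional fit relative to DMSO.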

[18] = read-out: Matrix Metallopeptidase 1 (MMP1), MMP1 (gene 4312); assay: BSK_hDFCGF_MMP1: BioMAP Diversity Plus: hDFCGF Assay for Matrix Metallopeptidase 1 (MMP1) Biomarker Activity (AID 2283064); conditions: primary human foreskin fibroblasts; actives raise or lower the signal
Outline: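 Primary human foreskin fibroblasts exposed to chemicals for 24 h; MMP1 measured by ELISA. Cytotoxicity tracked by SRB staining in parallel cultures; bidirectional fit relative to DMSO.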

[19] = read-out: Interferon-gamma inducible Protein 10 (IP10), CXCL10 (gene 3627); assay: BSK_KF3CT_IP10: BioMAP Diversity Plus: KF3CT Assay for Interferon-gamma inducible Protein 10 (IP10) Biomarker Activity (AID 2283068); conditions: primary human keratinocytes with fibroblasts; actives raise or lower the signal
Outline: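 In a primary skin co-culture of keratinocytes and fibroblasts, IP-10 is quantified by ELISA at 24 h after dosing. SRB staining of parallel wells monitors overt toxicity. Curves are fitted both directions against DMSO.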

Measured: AC50

OC(O)C(F)(F)C(F)(F)F
not listed: [18] | [19]
inactive: all other assays above

CNS(=O)(=O)C(F)(F)C(F)(F)C(F)(F)C(F)(F)C(F)(F)C(F)(F)C(F)(F)C(F)(F)F
active: [5] 8.2 µM and 1.69 µM | [14] 800 nM and 1.94 µM
not listed: [19]
inactive: all other assays above

OCC(O)CC(F)(F)C(F)(F)C(F)(F)C(F)(F)C(F)(F)C(F)(F)C(F)(F)C(F)(F)F (stereo not drawn)
not listed: [18]
inactive: all other assays above

CCN=C1C=CC(=C(c2ccc(N(CC)CC)cc2)c2ccc(N(CC)CC)cc2)c2ccccc21
active: [1] 5.3 µM and 5.29 µM | [2] 1.03 µM and 1.42 µM | [3] 149 nM and 1.21 µM | [4] 3.87 µM and 3.2 µM | [5] 5.39 µM and 2.81 µM | [6] 1.15 µM and 1.3 µM | [8] 2.89 µM and 2.29 µM | [9] 180 nM and 151 nM | [10] 1.37 µM and 1.28 µM | [11] 331 nM | [12] 1.42 µM and 1.3 µM | [13] 1.73 µM and 1.47 µM | [14] 1.42 µM and 854 nM | [15] 1.31 µM and 1.23 µM | [16] 3.19 µM and 3.16 µM | [19] 2.87 µM and 2.44 µM
inactive: [7] | [11] | [17]

O=C(O)C(F)(F)C(F)(F)C(F)(F)C(F)(F)C(F)(F)C(F)(F)C(F)F
inactive: [1] | [2] | [3] | [4] | [5] | [6] | [7] | [8] | [9] | [10] | [11] | [12] | [13] | [14] | [15] | [16] | [19] | [17]
active: [6] 30 µM | [7] 30 µM and 1.81 µM | [12] 223 nM
